# KCNQ2 pot – KCNQ2 (rat) channel potentiation; O88943; CHO-K1 KCNQ2, FluxOR thallium flux fluorescence; hits give high values; B-score at 10 µM; actives 0.54% (n = 310,000);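 active = fluorescence ratio B-score at least 3 SD of library B-scores, with initial fluorescence B-score within 3 of them, cut at about 5.3 in these data; same plate scores as AID 2156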;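 note: B-score of peak minus minimum over baseline fluorescence ratio after K+ and Tl+ stimulus; positive B-score means potentiation of KCNQ2 with more thallium influx and brighter signal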
# Target sequence (O88943 whole entry, looked up): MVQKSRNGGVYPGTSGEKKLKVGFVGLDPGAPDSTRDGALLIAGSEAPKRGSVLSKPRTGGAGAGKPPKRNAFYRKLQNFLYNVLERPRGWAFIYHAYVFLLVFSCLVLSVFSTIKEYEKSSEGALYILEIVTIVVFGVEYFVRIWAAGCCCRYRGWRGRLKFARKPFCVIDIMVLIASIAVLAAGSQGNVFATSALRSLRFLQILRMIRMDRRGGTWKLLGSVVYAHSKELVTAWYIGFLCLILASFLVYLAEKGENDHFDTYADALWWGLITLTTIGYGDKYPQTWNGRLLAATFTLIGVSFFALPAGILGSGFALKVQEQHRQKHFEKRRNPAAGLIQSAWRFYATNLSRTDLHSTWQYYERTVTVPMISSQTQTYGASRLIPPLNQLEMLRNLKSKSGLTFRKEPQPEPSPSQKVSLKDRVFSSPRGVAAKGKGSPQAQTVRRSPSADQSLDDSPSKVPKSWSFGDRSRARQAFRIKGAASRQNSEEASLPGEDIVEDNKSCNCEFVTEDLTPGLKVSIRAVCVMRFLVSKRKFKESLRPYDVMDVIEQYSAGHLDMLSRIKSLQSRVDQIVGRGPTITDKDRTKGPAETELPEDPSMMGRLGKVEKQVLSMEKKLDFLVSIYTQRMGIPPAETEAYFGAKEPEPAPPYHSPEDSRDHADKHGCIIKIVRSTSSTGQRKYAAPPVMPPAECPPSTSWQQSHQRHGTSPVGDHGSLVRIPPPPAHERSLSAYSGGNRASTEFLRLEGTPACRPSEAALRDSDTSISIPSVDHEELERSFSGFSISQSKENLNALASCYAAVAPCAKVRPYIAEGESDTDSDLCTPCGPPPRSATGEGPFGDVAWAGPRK
# KCNQ2 inh – blocks the rat KCNQ2 potassium channel; O88943; actives 1.1% (n = 310,000); CHO-K1 KCNQ2, FluxOR thallium flux, 20 min; hits give low values; B-score at 10 µM;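 active = fluorescence ratio B-score at most minus 3 library SDs, with starting brightness B-score within 2 library SDs, cut at about -5.5 in these data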
# * hit, by the source's call; i = inactive; / = no result shown. In the library only some 1.6% were active in any assay of this set; here they are far more common.
SMILES,KCNQ2 pot,KCNQ2 inh
CCOC(=O)C1=NN(C(=O)c2ccccc2)C(O)(c2ccc(C)cc2)C1 (configuration not stated),3.8,i
COc1ccc(-n2nc(C(=O)O)nc2-c2ccccc2)cc1,/,i
COc1ccc([C@H]2Oc3cc(O)cc(O)c3C(=O)C2[C@@H]2C(=O)c3c(O)cc(O)cc3O[C@@H]2c2ccc(OC)cc2)cc1 (some centres not stated),/,i
Cc1cc(C)cc(NCc2cc3c(cc2[N+](=O)[O-])OCO3)c1,-6.2,-6.2*
Cc1ccccc1Nc1nc(N)nc(COC(=O)C2CCCCC2)n1,7.7*,i
O=C(CN(Cc1ccccc1)S(=O)(=O)c1ccc(Br)cc1)NCc1ccco1,-6.6,-6.6*
O=C1C2C3C=CC(C3)C2C(=O)N1Cc1ccc(CN2C(=O)C3C4C=CC(C4)C3C2=O)cc1 (configuration not stated),/,i
Cc1ccc(C)c(NS(=O)(=O)c2cc(C(=O)NCCSC3CCCCC3)ccc2C)c1,/,i
Cc1nn(C)c(C(=O)NNC(=S)Nc2ccc(F)cc2)c1[N+](=O)[O-],/,i
C#CC(CC)(CC)NC(=S)Nc1ccc(S(N)(=O)=O)cc1,0.69,i
COc1ccccc1CNC(=O)C1=C(C)C(=O)OC12CCC(C)CC2 (configuration not stated),/,i
C/C(=C\C(=O)c1ccc(Cl)cc1)Nc1ccc(Br)cc1,-6,-6*
O=C(c1cnc(N2CCN(c3ccccn3)CC2)c2ccccc12)N1CCN(c2cccc(Cl)c2)CC1,-7.9,-7.9*
CC(Oc1ccc(F)cc1)C(=O)Nc1ccccc1N1CCCCC1 (configuration not stated),-7.7,-7.7*
CC(c1ccco1)N(C(=O)c1ccccc1F)c1ccccn1 (configuration not stated),0.26,i
CCOC(=O)c1c(NC(=O)/C=C/C(=O)O)sc(C)c1-c1ccc(C(C)(C)C)cc1,7*,i
COc1ccc(OC)c(NC(=O)C(=S)NC2CCCCC2)c1,0.98,i
O=C(Nc1ccccc1Cl)c1ccccc1Cl,/,i
CCCCC(=O)Nc1ccccc1N1CCOCC1,1.6,i
C/C(=N/Nc1nc(C)cc(-c2ccccc2)n1)c1ccco1,1.7,i
CCN(CC)C(=S)SCC(=O)c1ccc(F)cc1,/,i
O=C(Nc1cccc(NC(=O)c2ccc(F)cc2)c1)c1ccc(F)cc1,0.32,i
Cc1ccc(C(=O)N2CCN(c3ncccn3)CC2)cc1NC1=NC2CS(=O)(=O)CC2S1 (configuration not stated),/,i
COc1cccc(NC(=O)CN(C)C(=O)c2cn(-c3ccccc3)nc2-c2cccs2)c1,/,i
Clc1ccc(SCc2nc3ccccc3[nH]2)cc1,/,i
SMILES,KCNQ2 pot,KCNQ2 inh
c1ccc(Cc2nnc(N3CCOCC3)c3ccccc23)cc1,0.99,i
CCOC(=O)CCCSc1nc2sc(C)c(C)c2c(=O)[nH]1,/,i
CCN1CCN(C(=O)c2cc(-c3cccnc3)nc3ccc(Br)cc23)CC1,-8.3,-8.3*
COc1ccccc1CN(C)C(=O)c1cnc(C)cn1,0.37,i
CN(C)CCNC(=O)c1ccc(COc2ccc(Cl)cc2Cl)cc1,-7.6,-7.6*
CC1=CC(C)(C)N(C(=O)c2ccccc2)c2ccccc21,-5.6,-5.6*
O=C(Nc1ccc2oc(-c3ccccc3Cl)nc2c1)c1ncn[nH]1,1.6,i
O=S1(=O)C=C(Oc2ccc3ccccc3c2)c2ccccc21,-6.1,-6.1*
COC(=O)c1ccc(C(=O)OC)c(NC(=O)COC(=O)C2CCC(C(C)(C)C)CC2)c1 (configuration not stated),-5.9,-5.9*
S=C(NCc1ccccc1)Nc1ccc(Cl)cc1,2.1,i
COc1ccccc1NC(=O)CN(Cc1ccco1)C(=O)c1cccs1,/,i
Cc1cc(F)ccc1NC(=O)c1cnccn1,/,i
CSCCC(NS(=O)(=O)c1ccc(Cl)cc1)C(=O)OCc1c(Cl)cccc1Cl (configuration not stated),/,i
CCOC(=O)N1CCC(N(CCCOC)C(=O)Nc2cccc(OC)c2)CC1,/,i
O=C(NC1CCCC1)C1CCN(C(=O)c2ccc(Cl)cc2Cl)CC1,/,i
COc1ccc(OCC(=O)Nn2c(-c3ccc(C)cc3)nc3ccccc3c2=O)cc1,/,i
COc1ccccc1C(=O)Nn1c(C2CCC2)nc2ccccc2c1=O,/,i
COc1cc(/C=C(/C#N)C(=O)NC(C)c2ccccc2)cc(OC)c1O (configuration not stated),/,i
COc1ccc(CNc2ncc(-c3ccccc3)n2C)c(OC)c1OC,0.9,i
O=C(Nc1csc(Cc2c(Cl)cccc2Cl)n1)NN1CCOCC1,6.1*,i
Cc1cc(C)c(NC(=O)CC(=O)c2ccccc2)c(Cl)c1,1.9,i
Cc1noc(C)c1COc1ccc(C(=O)OCC(=O)NCc2ccccc2Cl)cc1,-6.5,-6.5*
Cc1ccccc1NC(=O)c1nn(C)c(C(=O)Nc2ccccc2C)c1[N+](=O)[O-],1.3,i
Cc1ccc(C2C(C#N)=C(N)SC(N)=C2C#N)o1,0.54,i
C#CCO[C@@H]1C[C@H](n2ccc(NC(=O)c3ccccc3)nc2=O)O[C@@H]1CO,0.6,i
SMILES,KCNQ2 pot,KCNQ2 inh
Cc1cc(C)cc(C(=O)Nc2ccc(NC(=O)c3cccs3)cc2)c1,/,i
Cc1cccc(-c2cc(C(=O)Nc3c(C)n(C)n(-c4ccccc4)c3=O)c3ccccc3n2)c1,-5.9,-5.9*
CC(C)C1=NN(C(=O)c2cccnc2)C(O)(C(F)(F)F)C1 (configuration not stated),0.87,i
CCCCS(=O)(=O)c1sc2nc(C)cc(C)c2c1N,1.6,i
Cc1ccc(NC(=S)NC(=O)c2ccc(Br)o2)c(C)c1,1.9,i
COc1cc(OC)cc(C(=O)Nc2nc(CC(=O)NC(C)c3ccccc3)cs2)c1 (configuration not stated),-6.3,-6.3*
COc1cc(NC(=O)CCN2CCN(CCO)CC2)cc(OC)c1,/,i
COc1ccc(CNC(=O)C(C)NCc2ccc(S(N)(=O)=O)cc2)cc1 (configuration not stated),0.93,i
CC(C)(C)c1cc(CP(=O)(c2ccccc2)c2ccccc2)cc(C(C)(C)C)c1O,-5.7,-5.7*
CNC(=O)N(O)C1N(/N=C/c2cccs2)C(=S)SC1(C)C (configuration not stated),1.8,i
O=C1/C(=C\c2ccncc2)CCc2ccccc21,/,i
c1ccc(-c2onc(-c3ccco3)c2-c2ccc3c(c2)OCO3)cc1,-5.9,-5.9*
COc1ccc(CNc2ccc(C(=O)O)cc2)cc1,0.92,i
CC1=NN(C(=O)c2ccc(Cn3nc(C)c(Br)c3C)cc2)C(O)(C(F)(F)F)C1 (configuration not stated),13*,i
CC(=O)N(C(C)=O)n1c(C)nc2sc3c(c2c1=O)CCCC3,1.3,i
Cn1nc([N+](=O)[O-])c(C(C#N)c2ccccn2)c(Cl)c1=O (configuration not stated),-5.8,-5.8*
OCCC1CN(CC2CCCCC2)CCN1CC1CCCCC1 (configuration not stated),6.8*,i
CCOc1ccccc1OCC(=O)N/N=C(\C)Cc1ccc(OC)cc1,0.09,i
Cc1nc(N)sc1-c1csc(Nc2ccc(S(N)(=O)=O)cc2)n1,0.44,i
O=C(CSc1nnc(Cc2cccs2)n1Cc1ccco1)Nc1ccc(Br)cc1,-6.7,-6.7*
COc1cc(Cl)cc(C(c2c(C(=O)O)[nH]c3ccccc23)c2c(C(=O)O)[nH]c3ccccc23)c1O,/,i
O=C(Nc1ccccc1)Oc1ccccc1N1CCOCC1,0.43,i
O=c1ccc2cc3c(-c4ccccc4)coc3cc2o1,3,i
O=C(COc1ccc2ccc(=O)oc2c1)N1CCN(C(=O)C2COc3ccccc3O2)CC1 (configuration not stated),0.02,i

# Assay outcomes from PubChem BioAssay.
